Measured values from PubChem BioAssay AID588726 (The Scripps Research Institute Molecular Screening Center, 2011).
Hit rate of the full screen: of about 360,000 compounds, about 8,200 (2.3%) were called active. This is one part of a sample in which actives are shown more often than they occur. Unmarked numbers belong to inactive results. Cut-off read from the data, not from the text of the source: active = inhibition above about 27%; inactive = the rest.

Molecular target: Fructose-bisphosphate aldolase (Mycobacterium tuberculosis (strain ATCC 25618 / H37Rv)) (UniProt P9WQA3)
Sequence (P9WQA3 whole entry, looked up): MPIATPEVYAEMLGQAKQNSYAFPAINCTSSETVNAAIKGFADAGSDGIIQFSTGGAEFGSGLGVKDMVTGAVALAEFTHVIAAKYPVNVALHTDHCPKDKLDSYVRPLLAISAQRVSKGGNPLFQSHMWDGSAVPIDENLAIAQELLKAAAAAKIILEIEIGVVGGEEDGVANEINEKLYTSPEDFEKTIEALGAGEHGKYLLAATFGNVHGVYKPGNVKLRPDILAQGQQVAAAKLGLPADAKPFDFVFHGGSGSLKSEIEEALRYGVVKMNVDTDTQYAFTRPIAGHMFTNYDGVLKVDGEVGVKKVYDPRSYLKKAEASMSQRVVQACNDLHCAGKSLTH
Assay: M. tuberculosis aldolase activity blockers – biochemical, fluorescence, strain H37Rv, primary screen (AID 588726);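 note: 0% = vehicle and 100% = reference inhibitor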
Details: purified M. tuberculosis FBA, fluorescence read-out, at 1 µM, stronger effect = higher value

First: CC(=O)N1CC[n+]2c(-c3ccc([N+](=O)[O-])cc3)csc21
Second: CC(=O)N1CCSc2ccc(S(=O)(=O)N3CCC(C)CC3)cc21
The inhibition of the first is lower: -3.76% for the first, 3.62% for the second.

First: COc1ccc(C(C)C)cc1S(=O)(=O)Nc1ncn[nH]1
Second: Cc1nc(SC(C)C)[nH]c(=O)c1Cc1ccccc1
The inhibition of the first is lower: -1.62% for the first, 0.91% for the second.

First: COc1ccc2c(c1OC)C(=O)N(c1ccc(O)cc1)C2
Second: COc1ccc(C(C(=O)NC2CCCCC2)N(C(=O)Cc2c[nH]c3ccccc23)c2ccccc2)cc1OC (configuration not stated)
The inhibition of the first is lower: -2.29% for the first, -0.54% for the second.

First: Cc1nnc(NC(=O)CSc2nccn2-c2cccc(C)c2C)s1
Second: Cc1nc2ccccc2c(C(=O)O)c1-c1ccccn1
The inhibition of the first is higher: 1.13% for the first, -2.32% for the second.

First: CCCc1cc(=S)n2c([nH]c3ccccc32)c1C#N
Second: CCOC(=O)C1CCN(C(=O)Cn2cc(C#N)c3ccccc32)CC1
The inhibition of the first is higher: 14.3% for the first, 1% for the second.

Going from `CC12CCC(C(=O)N(CCC#N)CCC#N)(CC1=O)C2(C)C` (configuration not stated) to `COc1ccc(CCN2C(=O)CC(N3CCC(C(N)=O)CC3)C2=O)cc1OC` (configuration not stated), the inhibition falls from 1.36% to -1.48%.

First: Cc1ccc(C(=O)NC(=S)Nc2ccc3[nH]c(=O)[nH]c3c2)cc1C
Second: Cc1cccc(NC(=O)c2cc(S(=O)(=O)N3CCC4(CC3)OCCO4)ccc2F)c1
The inhibition of the first is higher: 2.47% for the first, -0.22% for the second.

First: COC(=O)c1cc(C(=O)NC(C)C2CC3CCC2C3)cc([N+](=O)[O-])c1 (configuration not stated)
Second: O=C(CNC(=O)[C@@H]1Cc2ccccc2CN1)NC1CCCCC1
The inhibition of the first is higher: 6.2% for the first, 0.53% for the second.

First: Cc1cc(C(=O)NC2CCN(Cc3ccccc3)CC2)n[nH]1
Second: O=C(NC1CCN(Cc2ccccc2)CC1)c1ccc(Oc2cc(Cl)cc(Cl)c2)o1
The inhibition of the first is lower: 0.08% for the first, 1.42% for the second.

Compared with `OC(c1ccc(Cl)c(F)c1)c1ncc(-c2ccccc2Cl)[nH]1` (configuration not stated), `OC(Cn1c2ccccc2c2ccccc21)C[n+]1ccccc1` (configuration not stated) is higher in inhibition: -1.69% for the first, -1.64% for the second.

First: CS(=O)(=O)N(CC(O)Cn1c2ccccc2c2ccccc21)c1cccc2ccccc12 (configuration not stated)
Second: CCc1ccc(-c2cc(C(=O)NN3CCN(C)CC3)c3ccccc3n2)cc1
The inhibition of the first is lower: -2.35% for the first, 0.75% for the second.

First: CC(C)C(NC(=O)OCc1ccccc1)C(=O)OCC(=O)N1C(C)CCCC1C (configuration not stated)
Second: N#Cc1c(N)nc2c(c1N)CC(C(F)(F)F)O2 (configuration not stated)
The inhibition of the first is higher: 2.57% for the first, 0.26% for the second.

With `COc1ccc2c(c1OC)C(=O)N(c1ncn[nH]1)C2` the inhibition was 31.1% (active).
For `O=C(NC1CCN(Cc2ccccc2)CC1)c1cc(Br)c(Br)[nH]1`, the inhibition was 40% (active).
For `CCCCN(CCCC)CC(O)Cn1c2ccccc2c(=O)c2ccccc21` (configuration not stated), the inhibition was 71.2% (active).
